This is part of a sample that, as a whole, favours compounds with a hit. Of some 83,000 tested, about 20% had one in any assay.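 Plates (96-well) were seeded with cells, treated with compound at one concentration, and incubated for 48 hours before percent growth was determined.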 The source made the active and inactive calls. How the source made its calls: active means growth percent below 10; inactive means the rest.
Tested on: SNB-19 CNS
Experiment: NCI-60 one-dose screen, 48 h (100 = growth as untreated, 0 = no growth, -100 = all killed)
Details: 10 µM unless noted

SMILES | growth
CC[C@H](CO)Nc1ccc2ncc(C#Cc3cncc(C(=O)Nc4ccc(CN5CCN(C)CC5)c(C(F)(F)F)c4)c3)n2n1 | -22.4% (active)
COc1cc(-c2nc(SCCC(C)C)nc(NNC(=O)c3ccncc3)c2C#N)cc(OC)c1OC | 66% (inactive)
CCCCCc1ccc(S(=O)(=O)Nc2cc(-c3csc(NC(=O)CN4CCN(CCO)CC4)n3)ccc2OC)cc1 | 31% (inactive)
CCCn1cnc2c(c1=N)C(c1ccc(OC)cc1)c1sc3c(CC)cccc3c1O2 (stereo not drawn) | 22% (inactive)
C#Cc1ccc(C(=O)NCc2ccc(/C=C/C(=O)c3nccn3C)cc2)cc1 | 16.9% (inactive)

Tested on: U251 CNS
Experiment: as above
Details: 10 µM unless noted

SMILES | growth
NS(=O)(=O)c1ccc(Nc2nc(N/N=C/c3c[nH]c4ccccc34)nc(Nc3ccccc3)n2)cc1 | 28.1% (inactive)
CCc1cccc2c3c(sc12)C(c1ccc(OC)cc1)C(C#N)=C(/N=C/c1ccc(Cl)cc1)O3 (stereo not drawn) | 20.1% (inactive)
Cn1ccnc1C(=O)/C=C/c1ccc(CNC(=O)c2ccc(F)cc2)cc1 | 17.7% (inactive)
N#Cc1cccc(NC(=O)c2cc(-c3ccc(F)cc3F)ccc2O)c1 | 10.9% (inactive)
O=S(=O)(NCCCNc1nccc(-c2[nH]c(-c3ccccc3)nc2-c2ccc(Cl)c(O)c2)n1)c1cccc2ccccc12 | 14.7% (inactive)
CC1(C)[C@@H](O)CC[C@]2(C)[C@H]3CC[C@@H]4[C@H]5[C@H](C(=O)/C=C\c6ccncc6)CC[C@]5(O)CC[C@@]4(C)[C@]3(C)CC[C@@H]12 | 61.1% (inactive)
CS(=O)(=O)Nc1cc(-c2ccc3ncc(C#N)c(N[C@H](CO)c4ccccc4)c3c2)cnc1Cl | 36.1% (inactive)
O=C(CSc1nc2ccccc2c(=O)n1-c1ccccc1)Nc1ccc(-c2nc3ccc([N+](=O)[O-])cc3[nH]2)cc1 | 87.6% (inactive)
Oc1cccc2ccc(-c3nnc(SCc4ccc(O)c5ncccc45)n3-c3ccccc3)nc12 | 8.21% (active)
C=CCn1c(SCC(=O)Nc2ccc(C(=O)/C=C/c3ccc(C)cc3)cc2)nnc1-c1c[nH]c2ccccc12 | 92.2% (inactive)
C[C@@H](Nc1c(C#N)cnc2ccc(-c3cnc(Cl)c(NS(C)(=O)=O)c3)cc12)c1ccccc1 | 15.2% (inactive)
CCN(CC)c1ccc(NC2=C(Cl)C(=O)c3nc(C)ccc3C2=O)cc1 | 94.3% (inactive)
C#Cc1nc(C(=O)NCCC(=O)Nc2ccc(NC(=O)c3ccc(/C=C/C(=O)c4nccn4C)cc3)cc2)cs1 | 3.44% (active)
CCN(CC)CCn1c2ccc(O)cc2c2sc3cc(OC)ccc3c(=O)c21 | 16.1% (inactive)
CC1(C)CC[C@]2(C(=O)N3CCOCC3)CC[C@]3(C)C(=CC[C@@H]4[C@@]5(C)C/C(=C/c6ccccn6)C(=O)C(C)(C)[C@@H]5CC[C@]43C)[C@@H]2C1 | 80.7% (inactive)
Cc1nc(-c2ccccc2O)ccc1C(=O)N=Nc1c(O)[nH]c2ccc(Br)cc12 | 103% (inactive)
O=C(CCn1c[n+](CC(=O)c2ccc(-c3ccccc3)cc2)c2ccccc21)Nc1cccc2cccnc12 | 42.9% (inactive)
COC(=O)c1[nH]nc2c1C1(C(=O)c3cccc4cccc1c34)C(C#N)=C(N)O2 (stereo not drawn) | 105% (inactive)
N=c1c2cc(-c3ccccc3)oc2ncn1/N=C/c1ccc(Cl)cc1 | 66.4% (inactive)
Cc1ccc(-n2c(/C=C3\C(=O)Nc4ccccc43)ccc2CO)cc1 | 77.8% (inactive)
CC(=O)N(C)C1CCc2c(sc(NC(=O)c3ccc(C(C)(C)C)cc3)c2C(N)=O)C1 (stereo not drawn) | 51.8% (inactive)
CC1(C)[C@@H](O)CC[C@]2(C)[C@H]3CC[C@@H]4[C@H]5[C@H](C(=O)/C=C\c6ccc([N+](=O)[O-])cc6)CC[C@]5(O)CC[C@@]4(C)[C@]3(C)CC[C@@H]12 | 69.9% (inactive)
Cc1ccc(NC(=O)CNc2cc(C(N)=O)cc(F)c2C)c(Cl)c1 | 106% (inactive)
COc1ccc(N2CCN(C3=C(Cl)C(=O)C(C)=C(C)C3=O)CC2)cc1 | 100% (inactive)
CN1CCN(c2ccc(/C=N/Nc3nc4ccccc4c(=O)n3-c3ccccc3)cc2)CC1 | 102% (inactive)
COc1cc(-c2nc3sccn3c2-c2ccnc(S(C)(=O)=O)n2)ccc1F | 99.1% (inactive)
Cc1ccc2c(c1)Oc1nc(N)c(C#N)c(N)c1C2Sc1ccc(F)cc1 (stereo not drawn) | -95.9% (active)
CCCn1cnc2c(c1=N)C(c1ccc(F)cc1)c1sc3c(C)cccc3c1O2 (stereo not drawn) | 24.4% (inactive)

Source: PubChem BioAssay (NCI)
